Holding throughout (assay): PBM; 200 nM protein, PBS
Holding throughout (conditions): dsDNA, one strand shown

Assay [1] has as its target NKX2-5 (Homo sapiens, UniProt P52952 125-210, R139K).
In assay [2] the target is T1, NKX2-4 (Homo sapiens, UniProt Q9H2Z4 175-261, P217L).
T1 sequence: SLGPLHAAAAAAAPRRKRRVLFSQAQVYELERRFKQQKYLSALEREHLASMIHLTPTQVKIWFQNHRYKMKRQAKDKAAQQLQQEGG

The target in assay [3] is T2, NKX2-4 (Homo sapiens, UniProt Q9H2Z4 175-261, T231S).
T2 sequence: T1 sequence with L43P, T57S

Assay [4] has as its target T3, NKX2-4 (Homo sapiens, UniProt Q9H2Z4 175-261).
T3 sequence: T1 sequence with L43P

The target of assay [5] is T4, NKX2-6 (Homo sapiens, UniProt A6NCS4 118-204, R150C).
T4 sequence: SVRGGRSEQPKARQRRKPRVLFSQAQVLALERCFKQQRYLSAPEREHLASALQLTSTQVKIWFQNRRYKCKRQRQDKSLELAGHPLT

Assay [6] addresses T5, NKX2-6 (Homo sapiens, UniProt A6NCS4 118-204).
T5 sequence: T4 sequence with C33R

Assay [7] concerns the target T6, NKX2-4 (Homo sapiens, UniProt Q9H2Z4 175-261, R246Q).
T6 sequence: T1 sequence with L43P, R72Q

The target of assay [8] is T7, NKX2-6 (Homo sapiens, UniProt A6NCS4 118-204, F151L).
T7 sequence: T4 sequence with C33R, F34L

In assay [9] the target is NKX3-2 (Homo sapiens, UniProt P78367 192-278, P234S).
In assay [10] the target is NKX2-5 (Homo sapiens, UniProt P52952 125-210).
For assay [11], the target named is NKX3-2 (Homo sapiens, UniProt P78367 192-278).

Changes are numbered by the printed parent chain.

Sequence of NKX3-2 (Homo sapiens, UniProt P78367 192-278) (P78367 192-278): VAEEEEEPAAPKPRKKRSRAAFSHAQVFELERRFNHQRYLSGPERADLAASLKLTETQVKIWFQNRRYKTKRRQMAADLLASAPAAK
Sequence of NKX3-2 (Homo sapiens, UniProt P78367 192-278, P234S) (P78367 192-278 P234S): as the sequence (P78367 192-278) above, with P43S counted along it
Sequence of NKX2-5 (Homo sapiens, UniProt P52952 125-210) (P52952 125-210): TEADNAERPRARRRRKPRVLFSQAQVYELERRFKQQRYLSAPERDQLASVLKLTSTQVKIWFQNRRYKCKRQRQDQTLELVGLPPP
Sequence of NKX2-5 (Homo sapiens, UniProt P52952 125-210, R139K) (P52952 125-210 R139K): as the sequence (P52952 125-210) above, with R15K counted along it

In the case of CCCACTTA, the binding signal with NKX2-5 [1] is 13 upbm affinity estimate (log intensity, higher = more binding, comparable within an allelic series); in the assay with NKX2-4 [2] it was 12.7 upbm affinity estimate (log intensity, higher = more binding, comparable within an allelic series); with NKX2-4 [3], 13 upbm affinity estimate (log intensity, higher = more binding, comparable within an allelic series); in the assay with NKX2-4 [4], 12.6 upbm affinity estimate (log intensity, higher = more binding, comparable within an allelic series); with NKX2-6 [5] it was 12.2 upbm affinity estimate (log intensity, higher = more binding, comparable within an allelic series); with NKX2-6 [6] it was 13.7 upbm affinity estimate (log intensity, higher = more binding, comparable within an allelic series). Moreover, the binding signal with NKX2-4 [7] was 13.1 upbm affinity estimate (log intensity, higher = more binding, comparable within an allelic series); with NKX2-6 [8], 11.1 upbm affinity estimate (log intensity, higher = more binding, comparable within an allelic series); with NKX3-2 [9], 13.2 upbm affinity estimate (log intensity, higher = more binding, comparable within an allelic series); with NKX2-5 [10], 12.9 upbm affinity estimate (log intensity, higher = more binding, comparable within an allelic series); in the assay with NKX3-2 [11], 13.2 upbm affinity estimate (log intensity, higher = more binding, comparable within an allelic series).

Regarding AGCACTTA, the binding signal in the assay with NKX2-5 [1] is 12.9 upbm affinity estimate (log intensity, higher = more binding, comparable within an allelic series); with NKX2-4 [2] it was 12.6 upbm affinity estimate (log intensity, higher = more binding, comparable within an allelic series); in the assay with NKX2-4 [3], 13 upbm affinity estimate (log intensity, higher = more binding, comparable within an allelic series); with NKX2-4 [4] it was 12.5 upbm affinity estimate (log intensity, higher = more binding, comparable within an allelic series); with NKX2-6 [5] it was 12 upbm affinity estimate (log intensity, higher = more binding, comparable within an allelic series); with NKX2-6 [6], 13.7 upbm affinity estimate (log intensity, higher = more binding, comparable within an allelic series). The binding signal in the assay with NKX2-4 [7] is 13.1 upbm affinity estimate (log intensity, higher = more binding, comparable within an allelic series); with NKX2-6 [8], 11.3 upbm affinity estimate (log intensity, higher = more binding, comparable within an allelic series); in the assay with NKX3-2 [9], 12.9 upbm affinity estimate (log intensity, higher = more binding, comparable within an allelic series); in the assay with NKX2-5 [10], 12.8 upbm affinity estimate (log intensity, higher = more binding, comparable within an allelic series); in the assay with NKX3-2 [11] it was 12.9 upbm affinity estimate (log intensity, higher = more binding, comparable within an allelic series).

For AAGTGGAG, the binding signal with NKX2-5 [1] is 12.2 upbm affinity estimate (log intensity, higher = more binding, comparable within an allelic series); with NKX2-4 [2] it was 12.4 upbm affinity estimate (log intensity, higher = more binding, comparable within an allelic series); in the assay with NKX2-4 [3] it was 12.7 upbm affinity estimate (log intensity, higher = more binding, comparable within an allelic series); in the assay with NKX2-4 [4] it was 12.3 upbm affinity estimate (log intensity, higher = more binding, comparable within an allelic series); in the assay with NKX2-6 [5], 11.7 upbm affinity estimate (log intensity, higher = more binding, comparable within an allelic series); in the assay with NKX2-6 [6] it was 13.3 upbm affinity estimate (log intensity, higher = more binding, comparable within an allelic series). For the same sequence, the binding signal in the assay with NKX2-4 [7] is 12.8 upbm affinity estimate (log intensity, higher = more binding, comparable within an allelic series); with NKX2-6 [8], 10.6 upbm affinity estimate (log intensity, higher = more binding, comparable within an allelic series); with NKX3-2 [9], 12.7 upbm affinity estimate (log intensity, higher = more binding, comparable within an allelic series); in the assay with NKX2-5 [10], 12.2 upbm affinity estimate (log intensity, higher = more binding, comparable within an allelic series); with NKX3-2 [11] it was 12.8 upbm affinity estimate (log intensity, higher = more binding, comparable within an allelic series).

In the case of AAGTGGAT, the binding signal with NKX2-5 [1] was 12.5 upbm affinity estimate (log intensity, higher = more binding, comparable within an allelic series); in the assay with NKX2-4 [2], 12.5 upbm affinity estimate (log intensity, higher = more binding, comparable within an allelic series); with NKX2-4 [3], 12.8 upbm affinity estimate (log intensity, higher = more binding, comparable within an allelic series); in the assay with NKX2-4 [4], 12.3 upbm affinity estimate (log intensity, higher = more binding, comparable within an allelic series); with NKX2-6 [5], 11.8 upbm affinity estimate (log intensity, higher = more binding, comparable within an allelic series); with NKX2-6 [6], 13.3 upbm affinity estimate (log intensity, higher = more binding, comparable within an allelic series). For the same sequence, the binding signal with NKX2-4 [7] was 12.9 upbm affinity estimate (log intensity, higher = more binding, comparable within an allelic series); with NKX2-6 [8], 10.7 upbm affinity estimate (log intensity, higher = more binding, comparable within an allelic series); in the assay with NKX3-2 [9], 12.8 upbm affinity estimate (log intensity, higher = more binding, comparable within an allelic series); with NKX2-5 [10], 12.5 upbm affinity estimate (log intensity, higher = more binding, comparable within an allelic series); with NKX3-2 [11] it was 12.8 upbm affinity estimate (log intensity, higher = more binding, comparable within an allelic series).

Turning to AGTACTTA, the binding signal with NKX2-5 [1] was 12.9 upbm affinity estimate (log intensity, higher = more binding, comparable within an allelic series); in the assay with NKX2-4 [2] it was 12.6 upbm affinity estimate (log intensity, higher = more binding, comparable within an allelic series); with NKX2-4 [3] it was 13.1 upbm affinity estimate (log intensity, higher = more binding, comparable within an allelic series); with NKX2-4 [4] it was 12.5 upbm affinity estimate (log intensity, higher = more binding, comparable within an allelic series); with NKX2-6 [5] it was 12 upbm affinity estimate (log intensity, higher = more binding, comparable within an allelic series); with NKX2-6 [6], 13.8 upbm affinity estimate (log intensity, higher = more binding, comparable within an allelic series). Further, the binding signal in the assay with NKX2-4 [7] was 13.1 upbm affinity estimate (log intensity, higher = more binding, comparable within an allelic series); in the assay with NKX2-6 [8], 11.2 upbm affinity estimate (log intensity, higher = more binding, comparable within an allelic series); with NKX3-2 [9] it was 12.6 upbm affinity estimate (log intensity, higher = more binding, comparable within an allelic series); with NKX2-5 [10], 12.8 upbm affinity estimate (log intensity, higher = more binding, comparable within an allelic series); in the assay with NKX3-2 [11], 12.7 upbm affinity estimate (log intensity, higher = more binding, comparable within an allelic series).

Turning to AAGTACCT, the binding signal is 12.6 upbm affinity estimate (log intensity, higher = more binding, comparable within an allelic series) in the assay with NKX2-5 [1]; 12.5 upbm affinity estimate (log intensity, higher = more binding, comparable within an allelic series) with NKX2-4 [2]; 12.9 upbm affinity estimate (log intensity, higher = more binding, comparable within an allelic series) with NKX2-4 [3]; 12.4 upbm affinity estimate (log intensity, higher = more binding, comparable within an allelic series) with NKX2-4 [4]; 11.7 upbm affinity estimate (log intensity, higher = more binding, comparable within an allelic series) with NKX2-6 [5]; 13.4 upbm affinity estimate (log intensity, higher = more binding, comparable within an allelic series) in the assay with NKX2-6 [6]. In addition, the binding signal with NKX2-4 [7] was 12.9 upbm affinity estimate (log intensity, higher = more binding, comparable within an allelic series); in the assay with NKX2-6 [8], 10.6 upbm affinity estimate (log intensity, higher = more binding, comparable within an allelic series); with NKX3-2 [9], 12.6 upbm affinity estimate (log intensity, higher = more binding, comparable within an allelic series); with NKX2-5 [10], 12.4 upbm affinity estimate (log intensity, higher = more binding, comparable within an allelic series); in the assay with NKX3-2 [11] it was 12.6 upbm affinity estimate (log intensity, higher = more binding, comparable within an allelic series).

Source of the values: article PMC11006913.
